# This is a sample that favours compounds with a hit; in the whole collection about 2.3% have one here.
# MmCpn inh: Inhibitors of TCP-1 ring complex (TRiC) of Methanococcus maripaludis (MmCpn): qHTS; Chaperonin Mm-Cpn (Methanococcus maripaludis); purified Mm-Cpn ATPase, ADP Transcreener TR-FRET; Potency, µM (titrated, usually from 76.9 µM), hits mostly inhibitors; 0.031% of 330,000 active; AID 504842, 2011; further: nearly all actives have a fitted effect of over 80% in size
#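 Reaction buffer contained 30 mM Tris pH 7.4, 100 mM KCl, 5 mM MgCl2 and 1 mM DTT. Mm-CPN (25 nM final) hydrolysed 10 uM ATP over 30 min at 37°C; ADP was read by HTRF.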
# CCT modulator: High-Throughput Screening for Modulators of Cytosolic Chaperonin Activity; AID 651819, 2012; purified chaperonin ATPase assay, HTRF ADP detection, 30 min; activity change, % (test concentration not listed), hits read low; 0.3% of 360,000 active; in the data active means activity change below about -30%
#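 We incubate TRiC, 40 or 20 nM final, with library compounds at 76 uM and 10 uM ATP for 30 min at 37 °C. ADP formed is detected with Transcreener HTRF reagents after 30 min at room temperature.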
# Abeta rescue: qHTS for compounds that reverse cellular toxicity of Amyloid beta (A-beta) peptide in yeast: Primary Screen | yeast expressing A-beta42, growth rescue, OD600, 48 h; response scale: 0% DMSO, 100% iron-clioquinol control | Potency, µM (titrated, usually from 46.1 µM), actives largely listed as activators | 0.063% of 410,000 active | AID 1347071, 2019; further: nearly all actives have a fitted effect of over 55% in size
#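 Growth rescue measured by 600 nm absorbance after 48 h yeast culture at 30 C with compound. Values normalized between DMSO and an equimolar ferric chloride plus clioquinol control.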
# aSyn rescue: qHTS of alpha-syn Inhibitors. Yeast expressing alpha-synuclein, growth rescue, BacTiter-Glo, 24 h. Potency, µM (top dose mostly 46.1 µM), hits mostly activators. 0.14% of 370,000 active; further: nearly all actives have a fitted effect of over 65% in size
#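 Galactose-induced alpha-syn yeast (OD600=0.02, raffinose-pregrown) + pinned cpd, 24 hr, 30 deg C; growth by BacTiter-Glo luminescence. Growth restoration scores as activation.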
# FUS yeast rescue: qHTS for Suppressors of FUS Proteinopathy: Primary screen using FUS-linked yeast assay; Potency, µM (doses to about 76.6 µM), actives largely listed as activators; S. cerevisiae FUS-expressing, growth rescue, OD600, 24 h; 0.24% of 390,000 active; further: nearly all actives have a fitted effect of over 55% in size
#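 Restored growth of FUS-toxic S. cerevisiae, read as 600 nm absorbance after 24 h at 30C in galactose medium (starting OD 0.005). Controls CP55940 and DMSO.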
# TDP-43 yeast inh: qHTS of TDP-43 Inhibitors; Potency, µM (series often up to 46.1 µM), actives largely listed as activators; 1.8% of 410,000 active; TDP-43 expressing yeast growth rescue, BacTiter-Glo, 24 h; further: nearly all actives have a fitted effect of over 50% in size
#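 Luminescence from BacTiter-Glo reports growth of TDP-43-expressing yeast after 24 hr at 30 deg C with compound. Cells were raffinose-pregrown to mid-log, then seeded in galactose medium at OD600=0.02.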
# Hits are given with their value; n = inactive; u = inconclusive; x = no result shown; [ ] = another dose, or the depositor's remark. Unless noted, the call rests on the fitted dose curve; in most records, active means well fitted curve in the direction sought with a large enough effect; inconclusive means small, poorly fitted or top-dose-only effect, or another doubt; inactive means no such curve, though single readings can be large; an effect the other way counts as inactive or inconclusive.
SMILES,MmCpn inh,CCT modulator,Abeta rescue,aSyn rescue,FUS yeast rescue,TDP-43 yeast inh
O=C1OCCC1Sc1nc2cc(Cl)ccc2n1Cc1ccccc1 (stereo not given),n,n,n,n,n,35.5µM
O=C(CSc1nc2ccccc2o1)NN=C/C=C/c1ccccc1,x,x,x,x,n,x
Cc1ccc(-n2c(SCC(=O)Nc3ccc4c(c3)OCCO4)nnc2-c2ccccn2)cc1,x,x,x,x,n,x
CCCCn1c(CCCNC(=O)c2cccc(C)c2)nc2ccccc21,x,x,n,x,n,n
CCOc1ccc(/C=C/c2ccc3ccccc3n2)cc1OCC,x,x,x,n,x,x
O=C(Nc1ccc2c(c1)OCCO2)C(c1ccc(C(F)(F)F)cc1)n1c(=O)c(-c2cc3ccccc3[nH]2)nc2ccccc21 (stereo not given),x,x,u,10µM,n,u
Oc1ccccc1-c1n[nH]c(-c2ccccc2O)n1,x,n,n,n,x,n
Oc1ccccc1C1N=C(c2ccccc2)NC(c2ccccc2)=N1,n,n,n,n,n,n
COc1cccc(NC(=O)CSC2=Nc3ccccc3C3=NC(CC(=O)NCc4ccccc4OC)C(=O)N23)c1 (stereo not given),x,x,n,x,35µM,n
COC(=O)c1cc(C)sc1NC(=O)CCc1ccccc1,n,n,n,n,n,11µM
CC(O)(c1cccc(F)c1)c1nc(-c2cccc(F)c2)cs1 (stereo not given),x,n,n,n,n,n
COCCNc1nc2cc(-c3ccccc3)sc2c(=O)n1C,x,n,n,n,n,20µM
NC(=O)CSc1nnc(NC(=O)c2ccc(S(=O)(=O)N3CCOCC3)cc2)s1,n,-58,n,n,n,n
CN(CCCOC(=O)c1cc2ccccc2o1)C1CN(Cc2cn(Cc3ccccc3Cl)nn2)S(=O)(=O)C1 (stereo not given),x,x,x,x,n,x
CN(c1ccccc1C(=O)Nc1ccc(CC#N)cc1)S(=O)(=O)c1ccccc1,n,n,n,n,n,n
CC(=O)n1c(-c2ccccc2)c(-c2ccccc2)n(C)c1=O,x,n,n,n,n,12.6µM
COc1ccc(C(=O)Nc2ccc(S(=O)(=O)Nc3onc(C)c3C)cc2)c(OC)c1,n,-35,n,n,n,n
COc1ccc(C(=O)C(=O)N2CCC(Cc3ccccc3)CC2)cc1OC,x,x,n,n,n,11µM
CC(=O)Nc1cccc(-c2cc(C(C)=O)c3n(c2=O)CCC3)c1,x,x,x,x,n,x
C=CCc1cccc(/C=N/NC(=O)CNc2ccccc2OC)c1O,n,n,n,n,n,11µM
COc1ccc(N2CCN(Cc3nc4c(c(=O)[nH]c(=O)n4C)n3CC(C)C)CC2)cc1,x,x,n,x,n,n
COc1ccc(-c2ccc(CCC(=O)O)o2)cc1,n,n,n,u,u,10µM
CN(Cc1ccc(Cl)s1)C(=O)CCl,n,n,n,n,n,10µM
O=c1oc2ccc(Br)cc2cc1-c1nc2c(s1)CCc1ccccc1-2,x,x,x,n,x,x
Cc1ccc(Cl)cc1NC(=O)COCc1cc(-c2ccco2)on1,x,x,n,x,n,u
SMILES,MmCpn inh,CCT modulator,Abeta rescue,aSyn rescue,FUS yeast rescue,TDP-43 yeast inh
COc1ccc(/C=C/C(=O)c2c(O)c(OC)c3occc3c2OC)cc1OC,x,x,x,n,x,x
CCc1c(C2(O)CCCCC2)[nH]c2c(C(=O)OC)cc(Cl)cc12,n,n,n,n,n,n
COc1ccc(-n2ncc3c(N4CCC(C)CC4)ncnc32)cc1,n,n,n,n,n,14µM
O=C(NCc1ccccc1)C1Cc2c(-c3ccc4c(c3)OCO4)ccnc2O1 (stereo not given),x,n,n,n,n,35.5µM
COC(=O)[C@]12C[C@H](CC(=O)N3CCN(C(=O)C4CC4)CC3)C(=O)N(Cc3ccc(Cl)cc3Cl)C1=C[C@H](C1CCCC1)O[C@@H]2C,x,x,x,x,32µM,x
NC(=O)C1CCN(C(=S)c2ccc(-c3ccc(Br)cc3)o2)CC1,n,n,n,n,n,n
Cc1cccc(NC(=O)CSc2nc3c(oc4ccccc43)c(=O)n2-c2ccccc2)c1C,x,x,n,x,n,n
O=[N+]([O-])c1nn(-c2ccc3c(c2)OCCO3)n(O)c1=Nc1ccc(Cl)cc1,n,n,n,n,n,n
NC(=S)Nc1ccc2c(c1)OCO2,n,n,n,n,n,n
Cc1ccc2cccc(NC(=O)c3cccc4c(Cl)cccc34)c2n1,x,x,n,n,n,n
CC(C)(CCC(=S)N1CCOCC1)C1CCCCC1,n,-40,u,n,n,x
COc1ccc(N2CCN(S(=O)(=O)CCNC(=O)COc3ccc(Cl)cc3)CC2)cc1,n,-40,n,n,n,n
Cc1ccc(C2CN(C)C3(C(=O)Nc4ccccc43)C23COc2ccccc2C3=O)cc1 (stereo not given),n,n,n,n,x,3.5µM
O=c1[nH]c2c(-c3nc(-c4ccc(F)cc4)cs3)c(O)cn2c2ccc(Br)cc12,x,x,x,n,x,x
CCc1ccc(C(C)NC(=O)c2cc(C)oc2C)cc1 (stereo not given),n,n,n,n,n,13µM
CS(=O)(=O)c1ccccc1C(=O)Nc1cc(Cl)ccc1-n1cncn1,n,n,n,n,n,n
CCc1nc2sc3ccccc3c(=O)c2c(=O)n1Cc1ccco1,n,n,n,n,32µM,n
Clc1cccc(Cc2c(-c3ccccc3)nc3c4ccccc4ccn23)c1,x,n,n,u,n,11µM
CCOC(=O)c1c(NC(C)=O)sc2c(O)c(Br)cc(Br)c12,n,n,n,n,x,13µM
CCCCCN1CCCCC(NC(=O)Cc2ccccc2)C1=O (stereo not given),x,x,x,x,n,x
CCC(Cn1nnc2ccccc2c1=O)NC(=O)Nc1cc(C)cc(C)c1 (stereo not given),x,x,n,x,n,n
COC(=O)c1c(-c2ccc(OC)cc2)sc2ccc(OC)cc12,45µM,n,n,n,n,n
COC(=O)c1sccc1NC(=O)Nc1ccc(C)cc1C,n,n,n,n,n,13µM
CN1CCN(C(=S)NC(=O)/C=C/c2ccccc2Cl)CC1,n,n,n,n,n,n[9.22 µM]
CCc1nc2c(OCCC3CCCCC3)cccn2c1N(C)C(=O)c1ccc(OC)cc1,x,n,n,n,22µM,n
COc1ccc(N2C(=O)CSC23C(=O)N2CCCc4cccc3c42)cc1 (stereo not given),n,n,n,n,n,n
COc1cc(NCc2ccccc2O)c2ncccc2c1,n,n,n,u,n,n
CCO[C@H]1OC(C(N)=O)=C[C@@H](c2ccc(Br)cc2)[C@@H]1CCCO,x,n,n,n,n,n

# High-throughput results deposited in PubChem BioAssay by National Center for Advancing Translational Sciences (NCATS).
